# Experimental data as given in the supplement of paper PMC10412459.
# System: K562 SF3B1 K700E vs K562 SF3B1 WT
# Assay: surviving fraction ratio K562 SF3B1 K700E / K562 SF3B1 WT (each relative to DMSO); higher = less selective killing of SF3B1 K700E cells
# Conditions: 5 days
# Method in brief: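 Each value is the mutant-to-wild-type ratio of surviving fractions, with both fractions normalised to DMSO and viability read by CellTiter-Glo. Isogenic K562 cells with an engineered mutant allele and their matched wild-type counterparts were seeded at 250 cells per well in 384-well plates. After 24 h, an in-house 80-compound library was added at 0.5, 1, 5, 10, 50, 100, 500 and 1,000 nM, followed by 5 d of continuous culture.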
smiles,measurement,setting,value
Cn1ncnc1[C@H]1c2n[nH]c(=O)c3cc(F)cc(c23)N[C@@H]1c1ccc(F)cc1 [talazoparib],surviving fraction ratio K562 SF3B1 K700E / K562 SF3B1 WT,0.5nM,0.824
same,surviving fraction ratio K562 SF3B1 K700E / K562 SF3B1 WT,1nM,0.778
same,surviving fraction ratio K562 SF3B1 K700E / K562 SF3B1 WT,5nM,0.775
same,surviving fraction ratio K562 SF3B1 K700E / K562 SF3B1 WT,10nM,0.743
same,surviving fraction ratio K562 SF3B1 K700E / K562 SF3B1 WT,50nM,0.552
same,surviving fraction ratio K562 SF3B1 K700E / K562 SF3B1 WT,100nM,0.571
same,surviving fraction ratio K562 SF3B1 K700E / K562 SF3B1 WT,500nM,0.794
CC(=O)O[C@H]1C(=O)[C@@]2(C)[C@H]([C@H](OC(=O)c3ccccc3)[C@]3(O)C[C@H](OC(=O)[C@H](O)[C@@H](NC(=O)c4ccccc4)c4ccccc4)C(C)=C1C3(C)C)[C@]1(OC(C)=O)CO[C@@H]1C[C@@H]2O [paclitaxel],surviving fraction ratio K562 SF3B1 K700E / K562 SF3B1 WT,0.5nM,0.866
same,surviving fraction ratio K562 SF3B1 K700E / K562 SF3B1 WT,1nM,0.99
same,surviving fraction ratio K562 SF3B1 K700E / K562 SF3B1 WT,5nM,0.864
same,surviving fraction ratio K562 SF3B1 K700E / K562 SF3B1 WT,10nM,1.42
same,surviving fraction ratio K562 SF3B1 K700E / K562 SF3B1 WT,50nM,2.44
same,surviving fraction ratio K562 SF3B1 K700E / K562 SF3B1 WT,100nM,2.46
same,surviving fraction ratio K562 SF3B1 K700E / K562 SF3B1 WT,500nM,3
same,surviving fraction ratio K562 SF3B1 K700E / K562 SF3B1 WT,1000nM,2.44
Cn1nnc2c(C(N)=O)ncn2c1=O [temozolomide],surviving fraction ratio K562 SF3B1 K700E / K562 SF3B1 WT,0.5nM,0.816
same,surviving fraction ratio K562 SF3B1 K700E / K562 SF3B1 WT,1nM,0.823
same,surviving fraction ratio K562 SF3B1 K700E / K562 SF3B1 WT,5nM,0.844
same,surviving fraction ratio K562 SF3B1 K700E / K562 SF3B1 WT,10nM,0.765
same,surviving fraction ratio K562 SF3B1 K700E / K562 SF3B1 WT,50nM,0.88
same,surviving fraction ratio K562 SF3B1 K700E / K562 SF3B1 WT,100nM,0.843
same,surviving fraction ratio K562 SF3B1 K700E / K562 SF3B1 WT,500nM,0.714
same,surviving fraction ratio K562 SF3B1 K700E / K562 SF3B1 WT,1000nM,0.794
C[C@@H](Oc1cc(-c2cnn(C3CCNCC3)c2)cnc1N)c1c(Cl)ccc(F)c1Cl,surviving fraction ratio K562 SF3B1 K700E / K562 SF3B1 WT,0.5nM,0.965
same,surviving fraction ratio K562 SF3B1 K700E / K562 SF3B1 WT,1nM,1.06
same,surviving fraction ratio K562 SF3B1 K700E / K562 SF3B1 WT,5nM,0.847
same,surviving fraction ratio K562 SF3B1 K700E / K562 SF3B1 WT,10nM,0.861
same,surviving fraction ratio K562 SF3B1 K700E / K562 SF3B1 WT,50nM,0.652
same,surviving fraction ratio K562 SF3B1 K700E / K562 SF3B1 WT,100nM,0.542
same,surviving fraction ratio K562 SF3B1 K700E / K562 SF3B1 WT,500nM,1.17
same,surviving fraction ratio K562 SF3B1 K700E / K562 SF3B1 WT,1000nM,1.06
CN(C)CC[C@H](CSc1ccccc1)Nc1ccc(S(=O)(=O)NC(=O)c2ccc(N3CCN(Cc4ccccc4-c4ccc(Cl)cc4)CC3)cc2)cc1[N+](=O)[O-],surviving fraction ratio K562 SF3B1 K700E / K562 SF3B1 WT,0.5nM,0.745
same,surviving fraction ratio K562 SF3B1 K700E / K562 SF3B1 WT,1nM,0.762
same,surviving fraction ratio K562 SF3B1 K700E / K562 SF3B1 WT,5nM,0.761
same,surviving fraction ratio K562 SF3B1 K700E / K562 SF3B1 WT,10nM,0.841
same,surviving fraction ratio K562 SF3B1 K700E / K562 SF3B1 WT,50nM,0.902
same,surviving fraction ratio K562 SF3B1 K700E / K562 SF3B1 WT,100nM,0.819
same,surviving fraction ratio K562 SF3B1 K700E / K562 SF3B1 WT,500nM,0.908
same,surviving fraction ratio K562 SF3B1 K700E / K562 SF3B1 WT,1000nM,0.796
O=C1NC(=NCc2cccs2)S/C1=C\c1ccc2ncccc2c1,surviving fraction ratio K562 SF3B1 K700E / K562 SF3B1 WT,0.2nM,0.909
same,surviving fraction ratio K562 SF3B1 K700E / K562 SF3B1 WT,0.4nM,0.855
same,surviving fraction ratio K562 SF3B1 K700E / K562 SF3B1 WT,2nM,0.878
same,surviving fraction ratio K562 SF3B1 K700E / K562 SF3B1 WT,4nM,0.842
same,surviving fraction ratio K562 SF3B1 K700E / K562 SF3B1 WT,20nM,1.02
same,surviving fraction ratio K562 SF3B1 K700E / K562 SF3B1 WT,40nM,0.921
same,surviving fraction ratio K562 SF3B1 K700E / K562 SF3B1 WT,200nM,0.844
same,surviving fraction ratio K562 SF3B1 K700E / K562 SF3B1 WT,400nM,0.909
COc1ccc(C2=N[C@@H](c3ccc(Cl)cc3)[C@@H](c3ccc(Cl)cc3)N2C(=O)N2CCNC(=O)C2)c(OC(C)C)c1 [Nutlin3],surviving fraction ratio K562 SF3B1 K700E / K562 SF3B1 WT,0.5nM,1
same,surviving fraction ratio K562 SF3B1 K700E / K562 SF3B1 WT,1nM,0.984
same,surviving fraction ratio K562 SF3B1 K700E / K562 SF3B1 WT,5nM,0.843
same,surviving fraction ratio K562 SF3B1 K700E / K562 SF3B1 WT,10nM,0.873
same,surviving fraction ratio K562 SF3B1 K700E / K562 SF3B1 WT,50nM,0.861
same,surviving fraction ratio K562 SF3B1 K700E / K562 SF3B1 WT,100nM,0.781
same,surviving fraction ratio K562 SF3B1 K700E / K562 SF3B1 WT,500nM,0.767
same,surviving fraction ratio K562 SF3B1 K700E / K562 SF3B1 WT,1000nM,0.894
CCN(CC)CCNC(=O)c1c(C)[nH]c(/C=C2\C(=O)Nc3ccc(F)cc32)c1C [sunitinib],surviving fraction ratio K562 SF3B1 K700E / K562 SF3B1 WT,0.5nM,1.09
same,surviving fraction ratio K562 SF3B1 K700E / K562 SF3B1 WT,1nM,1.08
same,surviving fraction ratio K562 SF3B1 K700E / K562 SF3B1 WT,5nM,0.928
same,surviving fraction ratio K562 SF3B1 K700E / K562 SF3B1 WT,10nM,1.33
same,surviving fraction ratio K562 SF3B1 K700E / K562 SF3B1 WT,50nM,0.86
same,surviving fraction ratio K562 SF3B1 K700E / K562 SF3B1 WT,100nM,1.2
same,surviving fraction ratio K562 SF3B1 K700E / K562 SF3B1 WT,500nM,0.73
same,surviving fraction ratio K562 SF3B1 K700E / K562 SF3B1 WT,1000nM,0.857
CCCS(=O)(=O)Nc1ccc(F)c(C(=O)c2c[nH]c3ncc(Cl)cc23)c1F,surviving fraction ratio K562 SF3B1 K700E / K562 SF3B1 WT,0.5nM,1.33
same,surviving fraction ratio K562 SF3B1 K700E / K562 SF3B1 WT,1nM,1.07
same,surviving fraction ratio K562 SF3B1 K700E / K562 SF3B1 WT,5nM,1.13
same,surviving fraction ratio K562 SF3B1 K700E / K562 SF3B1 WT,10nM,0.874
same,surviving fraction ratio K562 SF3B1 K700E / K562 SF3B1 WT,50nM,1.13
same,surviving fraction ratio K562 SF3B1 K700E / K562 SF3B1 WT,100nM,0.998
same,surviving fraction ratio K562 SF3B1 K700E / K562 SF3B1 WT,500nM,1.1
same,surviving fraction ratio K562 SF3B1 K700E / K562 SF3B1 WT,1000nM,1.06
CCCCCCCCCCCCCCCC(=O)Nc1ccn([C@@H]2O[C@H](CO)[C@@H](O)[C@@H]2C#N)c(=O)n1 [Sapacitabine],surviving fraction ratio K562 SF3B1 K700E / K562 SF3B1 WT,0.5nM,0.952
same,surviving fraction ratio K562 SF3B1 K700E / K562 SF3B1 WT,5nM,0.99
same,surviving fraction ratio K562 SF3B1 K700E / K562 SF3B1 WT,50nM,0.729
same,surviving fraction ratio K562 SF3B1 K700E / K562 SF3B1 WT,500nM,1.27
Oc1nc(-c2ccc(C(F)(F)F)cc2)nc2c1CSCC2,surviving fraction ratio K562 SF3B1 K700E / K562 SF3B1 WT,0.5nM,1.15
same,surviving fraction ratio K562 SF3B1 K700E / K562 SF3B1 WT,1nM,0.906
same,surviving fraction ratio K562 SF3B1 K700E / K562 SF3B1 WT,5nM,0.867
same,surviving fraction ratio K562 SF3B1 K700E / K562 SF3B1 WT,10nM,0.822
same,surviving fraction ratio K562 SF3B1 K700E / K562 SF3B1 WT,50nM,1.35
same,surviving fraction ratio K562 SF3B1 K700E / K562 SF3B1 WT,100nM,1.11
same,surviving fraction ratio K562 SF3B1 K700E / K562 SF3B1 WT,500nM,1.15
same,surviving fraction ratio K562 SF3B1 K700E / K562 SF3B1 WT,1000nM,0.958
Cn1cc(C2=Nc3cc(NC(=O)C(N)C4CCCCC4)cc4c3C2=CNNC4=O)cn1 (centres undefined),surviving fraction ratio K562 SF3B1 K700E / K562 SF3B1 WT,0.5nM,0.884
same,surviving fraction ratio K562 SF3B1 K700E / K562 SF3B1 WT,1nM,0.979
same,surviving fraction ratio K562 SF3B1 K700E / K562 SF3B1 WT,5nM,0.826
same,surviving fraction ratio K562 SF3B1 K700E / K562 SF3B1 WT,10nM,0.834
same,surviving fraction ratio K562 SF3B1 K700E / K562 SF3B1 WT,50nM,0.992
same,surviving fraction ratio K562 SF3B1 K700E / K562 SF3B1 WT,100nM,0.621
same,surviving fraction ratio K562 SF3B1 K700E / K562 SF3B1 WT,500nM,0.815
same,surviving fraction ratio K562 SF3B1 K700E / K562 SF3B1 WT,1000nM,1.88
CC[C@@H]1C(=O)N(C)c2cnc(Nc3ccc(C(=O)NC4CCN(C)CC4)cc3OC)nc2N1C1CCCC1,surviving fraction ratio K562 SF3B1 K700E / K562 SF3B1 WT,0.5nM,0.867
same,surviving fraction ratio K562 SF3B1 K700E / K562 SF3B1 WT,1nM,0.956
same,surviving fraction ratio K562 SF3B1 K700E / K562 SF3B1 WT,5nM,0.455
same,surviving fraction ratio K562 SF3B1 K700E / K562 SF3B1 WT,10nM,2.45
same,surviving fraction ratio K562 SF3B1 K700E / K562 SF3B1 WT,50nM,2.89
same,surviving fraction ratio K562 SF3B1 K700E / K562 SF3B1 WT,100nM,2.99
same,surviving fraction ratio K562 SF3B1 K700E / K562 SF3B1 WT,500nM,2.76
same,surviving fraction ratio K562 SF3B1 K700E / K562 SF3B1 WT,1000nM,2.22
